Source: PubChem (National Center for Advancing Translational Sciences (NCATS))
Hits are enriched below; roughly 6.5% of the tested compounds scored in any of these assays.
LASV entry inh: inhibitors of Lassa virus binding or cell entry. Potency, µM (top dose mostly 37.9 µM), actives largely listed as inhibitors. AID 540256. actives 1.2% (n = 300,000). Lassa virus pseudotype entry inhibition, cell reporter; calls by dose curve; tested in HEK293 cells; further: nearly all actives have a fitted effect of over 50% in size
Vaccinia mCherry: vaccinia inhibition (mCherry reporter). actives 0.63% (n = 310,000). Potency, µM (titrated, usually from 36.5 µM), hits mostly inhibitors. Vaccinia virus mCherry reporter infection, fluorescence. AID 720579; calls by dose curve; tested in A549 cells; further: nearly all actives have a fitted effect of over 35% in size
Vaccinia Venus: inhibitors of vaccinia virus (Venus reporter); AID 720580; Potency, µM (top dose mostly 36.5 µM), actives largely listed as inhibitors; actives 0.46% (n = 330,000); Vaccinia virus Venus reporter expression, fluorescence; calls by dose curve; tested in A549 cells; further: nearly all actives have a fitted effect of over 30% in size
Marburg entry inh: blocks Marburg virus binding to or entry into cells; Potency, µM (highest dose often 37.8 µM), actives largely listed as inhibitors; actives 1.8% (n = 300,000); Marburg virus pseudotyped entry inhibition, cell reporter; calls by dose curve; tested in HEK293 cells
FMDV inh: antivirals against foot and mouth disease virus | FMDV antiviral cell-based qHTS | Potency, µM (series often up to 57.9 µM), hits mostly inhibitors | actives 1.2% (n = 410,000) | AID 1159524; calls by dose curve; tested in HEK293T cells; further: read-out not given here; nearly all actives have a fitted effect of over 45% in size
HCMV antiviral: inhibitors of human cytomegalovirus; AID 1259415; actives 4.5% (n = 410,000); activity change, negative = inhibition, % at 57.5 µM; HFF cells, HCMV-luciferase reporter, 72 h; hits give low values; in the data active means activity change below about -60%; inconclusive means no clear call, values can overlap the other calls; inactive means above about -39%
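Two compound doses tested in HFFs infected with HCMV-luciferase, MOI 1 PFU/cell, 72 h at 37C. Lysate luminescence read with OneGlo; data normalized against buffer-only and 10uM Salinomycin inhibitor controls.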
Hits are given with their value; 0 = inactive; ? = inconclusive; - = no result shown; [ ] = dose if it differs, or a comment.

SMILES | LASV entry inh | Vaccinia mCherry | Vaccinia Venus | Marburg entry inh | FMDV inh | HCMV antiviral
Cc1cccc(S(=O)(=O)N[C@H]2CC[C@@]34CCCN3C(=O)CCC[C@H]4[C@H]2C)c1 | - | - | - | - | - | 0
Cc1ccc(S(=O)(=O)Cc2ccccc2Cl)cc1 | ? | ? | 0 | ? | 0 | 0
Oc1ccc(N2CCN(c3nnnn3-c3ccccc3)CC2)cc1 | ? | 0 | 0 | 0 | 0 | -63
Cc1ccc(SCC(=O)NC2CCS(=O)(=O)C2)cc1 (configuration not stated) | 0 | 0 | 0 | 0 | 0 | -64.7
O=C(COc1ccc(Cl)cc1)Nc1ccc(N2CCN(C(=O)c3ccco3)CC2)cc1 | ? | 0 | ? | ? | - | -86
Cc1[nH]n(-c2ccccc2)c(=O)c1/C=N/NC(=O)c1cccc(F)c1 | - | - | - | - | 0 | -98
O=C(O)CCCCCN1C(=O)C2CCCCC2C1=O (configuration not stated) | ? | - | - | 0 | 3.98µM | 0
COc1ccc(CNC(=O)C(=O)NCC(c2cccs2)S(=O)(=O)c2ccc(C)cc2)cc1 (configuration not stated) | 0 | 0 | 0 | - | ? | 0
COc1cccc(C(=O)NC(c2ccc(Cl)cc2)c2cc(Cl)c3cccnc3c2O)c1 (configuration not stated) | ? | 10µM | ? | - | 0 | ?
Cc1nc2ccc(NC(=O)c3cccs3)cc2c(=O)n1Cc1ccc(Cl)cc1 | ? | 11µM | ? | ? | - | -98
CC1=C(/C=C/C(C)=C/C=C/C(C)=C\CO)C(C)(C)CCC1 | - | 0 | 0 | - | 0 | -
CN(C)c1ccc(/C=C/C(=O)c2cccnc2)cc1 | 0 | 0 | 0 | ? | 0 | 0
CC(=O)c1ccc(NC(=O)C(C)OC(=O)/C=C/c2ccco2)cc1 (configuration not stated) | ? | 0 | 0 | 11.2µM | 0 | 0
O=CC1=C(c2ccccc2)Oc2ccccc2O1 | ? | ? | 0 | 7.94µM | ? | -94.3
Cc1ccc(NC(C)C(=O)N/N=C/c2ccc([N+](=O)[O-])s2)cc1 (configuration not stated) | ? | ? | ? | ? | 0 | -70
Cc1cc(=O)c2cc(Cl)ccc2[nH]1 | - | 0 | 0 | - | 0 | -63
CCc1cccc(NC(=O)c2cc(S(=O)(=O)N(C)C)ccc2N2CCCC2)c1 | 0 | 0 | 0 | ? | 0 | 0
O=C(CN1CCCCCCC1)N/N=C/c1ccc([N+](=O)[O-])o1 | ? | 11.2µM | 10µM | ? | 0 | ?
Cc1ccccc1CN1[C@H](C)[C@@H](c2ccccc2)Oc2c(Cl)cccc2S1(=O)=O | 0 | - | - | - | - | -
O=C(CCl)NN1C(=O)NC2(CCCCC2)C1=O | - | - | - | - | 0 | 0
COc1cc(C=C2CN(C)C(=O)C2=O)ccc1O | - | 0 | 0 | - | 0 | 0
COc1ccccc1/C=C/c1ccnc2ccccc12 | - | 0 | 0 | - | - | -
Cc1ccc(-n2c(O)c(C=Nc3cc(C)on3)c3ccccc3c2=O)c(C)c1 | ? | ? | 0 | ? | 0 | 0
Cc1cc(S(=O)(=O)N2CCCCC2CCNC(=O)C(=O)NC2CC2)ccc1F (configuration not stated) | ? | 0 | 0 | ? | 0 | 0
Cc1nc2ccccc2n1CC(O)COc1ccccc1Cl (configuration not stated) | - | - | - | - | ? | -74
SMILES | LASV entry inh | Vaccinia mCherry | Vaccinia Venus | Marburg entry inh | FMDV inh | HCMV antiviral
CCCCOc1ccc(CS[C@@H](CC(=O)O)C(=O)O)cc1 | - | - | - | 0 | - | -
COc1ccc2[nH]c(CCc3nc4c(OC)c(OC)ccc4[nH]3)nc2c1OC | - | 0 | 0 | - | - | -
C=CCN1C(=O)/C(=C/c2ccc(Br)s2)C(=O)NC1=S | - | - | - | - | 32µM | 0
Cc1ccc(S(=O)(=O)NCCC2=CCCCC2)cc1C(N)=O | - | - | - | - | 0 | -74.9
COc1cc(NC(C)CCCNC(C)C)c2ncccc2c1OC (configuration not stated) | 0 | 0 | 0 | 0 | 0 | -82
Cn1c(N)c(C(=O)COC(=O)c2ccccc2C(=O)c2ccccc2)c(=O)n(C)c1=O | - | - | - | - | 0 | 0
O=C(Cc1cscn1)N1CCOc2ccc(CN3CCN(c4ccccn4)CC3)cc2C1 | - | 0 | 0 | - | 0 | -
Cc1ccccc1/C=C(\C#N)c1nc(-c2ccc(Cl)cc2)cs1 | 0 | 0 | 0 | 0 | 0 | 0
COc1cc(OC)c(N(C)S(=O)(=O)c2cccc(C(=O)Nc3nccs3)c2)cc1Cl | ? | 0 | 0 | 8.91µM | ? | ?
COc1cc(OC)c(/C=C/c2ccc3ccccc3[n+]2C)c(OC)c1 | - | ? | 0 | - | - | -
COc1ccc(NCc2cccn2-c2nnc(N3CCC(C)CC3)s2)c(OC)c1 | 0 | 0 | 0 | - | 2µM | 0
CSc1ccccc1NC(=O)C1(C)CCN1C(=O)Cc1ccc(-c2ccccc2)cc1 (configuration not stated) | - | 0 | 0 | - | ? | -62.1
CC1(C(=O)NCc2ccccc2)Cc2c(-c3ccc4c(c3)OCO4)ccnc2O1 (configuration not stated) | - | 0 | 0 | - | 0 | -81
CCOC(=O)c1c(CSc2ccc(CC)cc2)oc2ccc(O)c(CN(C)C)c12 | ? | 0 | ? | 4.5µM | ? | -82
COc1ccc(-c2nc3sc(CCNC(=O)c4cc(OC)c(OC)c(OC)c4)c(C)n3n2)cc1 | 0 | 0 | 0 | - | 0 | 0
COc1ccc(CCN2C(=O)c3[nH]nc(-c4ccccc4O)c3C2c2cccc(Cl)c2)cc1 (configuration not stated) | ? | 0[1.46 µM] | ? | ? | 0 | ?
CC1=CC2OC3CC4OC(=O)C=CC=CC(=O)OCCC(C)C(O)C(=O)OCC2(CC1)C4(C)C31CO1 (configuration not stated) | ? | - | - | ? | 0 | -97.8
COc1ccc(CC(=O)OCC(=O)N2N=C(c3ccccc3)CC2c2ccc(OC)cc2)cc1 (configuration not stated) | 0 | 0 | 0 | ? | 0 | 0
CCc1cc2c(=O)c(-c3ccc4c(c3)OCCO4)c(C)oc2cc1OS(C)(=O)=O | ? | ? | ? | ? | ? | -63
CCOn1c(-n2nc(C)cc2C)nc2ccccc2c1=O | 0 | - | - | 0 | 0 | 0
COc1cccc(Oc2nnnn2-c2ccccc2)c1 | 0 | - | - | 0 | 0 | 0
Cc1ccccc1-c1nc(CN2CCC(C(=O)NCc3ccccc3Cl)CC2)c(C)o1 | 0 | 0 | 0 | 0 | 0 | 0
C[C@@H]1CN([C@@H](C)CO)S(=O)(=O)c2ccc(Br)cc2O[C@@H]1CN(C)Cc1ccc2c(c1)OCO2 | - | - | - | - | - | 0
Cc1ccc(S(=O)(=O)c2c(N)n(/N=C/c3ccco3)c3nc4ccccc4nc23)cc1C | 0 | 0 | 0 | 7.08µM | 0 | ?
CCC(C)Sc1ccc(-c2nc3cnccn3c2NC2CCCCC2)cc1 (configuration not stated) | - | 0 | ? | - | ? | 0
CCOC(=O)c1nnc(-c2ccccc2)nc1Oc1ccc(Cl)cc1 | 0 | - | 0 | 0 | 16µM | 0
Cc1nc(C)c(C(=O)NNS(=O)(=O)c2ccc3ccccc3c2)s1 | ? | ? | 0 | 0 | 0 | -73
CCOC(=O)c1sc2ccccc2c1S(=O)(=O)Nc1ccc(N(C)C)cc1 | 0 | 0 | 0 | - | 0 | 0
COc1ccc(NC(=O)CSc2nc(-c3ccc(OC)cc3)cc(=O)[nH]2)cc1 | 0 | 0 | 0 | 0 | 0 | 0
CNC(=O)c1ccc(CN(C)C(=O)/C=C/c2ccc(S(=O)(=O)N3CCCCCC3)cc2)cc1 | - | 0 | 0 | - | ? | -84
